Screens (PubChem)
Rab9 prom act = Rab9 promoter activation. Huh7 Rab9 promoter-luciferase reporter, luminescence, 24 h. Potency, µM (top dose mostly 9.22 µM), inactives show at the highest dose activation, negative = inhibition, usual class: activators. 320,000 tested, 2.8% active. AID 485297; further: % of control where 0% means no effect; nearly all actives have a fitted effect of over 60% in size
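Huh7 cells stably carrying Rab9 promoter–luciferase reporter, plated 1500 cells/well, compound added after 2 h and incubated 24 h at 37 °C; luciferase luminescence then read after 10 min with detection reagent.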
SMN2 splice up = increases expression of the SMN2 splice variant | HEK293 SMN2-luciferase splicing reporter, luminescence, 30-36 h | Potency, µM (doses to about 46.1 µM), for inactives: at the highest dose activity change, positive = activation, usual class: activators | 210,000 tested, 2.8% active; further: % of control where 0% means no effect; nearly all actives have a fitted effect of over 55% in size
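HEK293 cells carry an SMN2 minigene-luciferase reporter in which exon 7 inclusion puts luciferase in frame. Cells were seeded at 2000 cells/well, attached for 10-12 hours, then exposed to compounds for 30-36 hours at 37C before ONE-Glo luminescence.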
FLuc counter = counter-screen for miR-21 project: firefly luciferase inhibitors or activators; Potency, µM (highest dose often 57.5 µM), inactives show at the highest dose activity change, negative = inhibition, usual class: inhibitors; purified FLuc, Km substrates, luminescence inhibition; 360,000 tested, 6.9% active; AID 588342; P08659;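 further: plate controls were vehicle for no effect and reference inhibitor for full effect; nearly all actives have a fitted effect of over 55% in size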
Target sequence (P08659 whole entry, looked up): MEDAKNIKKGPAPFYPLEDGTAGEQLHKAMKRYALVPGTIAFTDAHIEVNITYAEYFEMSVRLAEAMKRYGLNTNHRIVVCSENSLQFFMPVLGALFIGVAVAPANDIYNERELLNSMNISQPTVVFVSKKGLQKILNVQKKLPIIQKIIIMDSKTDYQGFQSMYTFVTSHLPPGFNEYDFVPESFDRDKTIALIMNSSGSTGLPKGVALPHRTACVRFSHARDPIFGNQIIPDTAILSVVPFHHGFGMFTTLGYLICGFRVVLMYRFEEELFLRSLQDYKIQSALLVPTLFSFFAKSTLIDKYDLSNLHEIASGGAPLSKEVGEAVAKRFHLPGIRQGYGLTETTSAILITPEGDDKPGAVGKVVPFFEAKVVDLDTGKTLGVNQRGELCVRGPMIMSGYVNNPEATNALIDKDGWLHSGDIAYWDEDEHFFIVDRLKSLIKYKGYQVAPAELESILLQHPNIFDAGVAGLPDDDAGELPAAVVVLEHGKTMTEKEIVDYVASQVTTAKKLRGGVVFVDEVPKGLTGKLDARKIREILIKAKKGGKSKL
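Biochemical qHTS of compounds, final roughly 60 µM downward over six points, against 10 nM purified firefly luciferase using Km concentrations of substrates (10 uM D-luciferin, 10 uM ATP) in Tris acetate pH 7.5 buffer; luminescence output.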
ELG1 genotoxic = inducers of genotoxicity in HEK293T ELG1-luciferase cells | 330,000 tested, 1.3% active | HEK293T ELG1-luciferase reporter, luminescence, 16 h | Potency, µM (top dose mostly 46 µM), for inactives: at the highest dose activity change, positive = activation, most hits filed as activators; further: % of control where 0% means no effect; nearly all actives have a fitted effect of over 60% in size
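HEK293T cells expressing luciferase-tagged ELG1 were exposed to compound or DMSO vehicle for 16 hr at 37 °C and 5% CO2. Luciferase activity was then measured with ONE-Glo after 30 min at room temperature.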
NPC1 prom act = activators of NPC1 promoter; Huh7 NPC1 promoter luciferase reporter, 24 h; Potency, µM (titrated, usually from 9.22 µM), inactives show top-dose activation, actives largely listed as activators; 320,000 tested, 2.4% active; further: % of control where 0% means no effect; nearly all actives have a fitted effect of over 60% in size
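Luminescence read-out of NPC1 promoter-driven luciferase in stably transfected Huh7 cells; compounds delivered in DMSO and left 24 h at 37C, 5% CO2, qHTS titration format.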
KinaseGlo FLuc = blocks Kinase-Glo luciferase, a counter-screen artifact | Q27757 | Kinase-Glo luciferase, ATP luminescence, 8 min | Potency, µM (top dose mostly 38.3 µM), for the others: at the highest dose activity change, negative = inhibition, usual class: inhibitors | 200,000 tested, 0.28% active; further: on the % scale 0 is the no-effect control and ±100 the full control effect; nearly all actives have a fitted effect of over 60% in size
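Light output from Kinase-Glo luciferase with luciferin and 10 uM ATP in 50 mM imidazole pH 7.2, KCl, MgCl2, Tween 20, BSA; compound pin-delivered, 8-min ambient incubation, then luminescence read.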
* hit, by the source's call; ? = inconclusive; nt = no result shown; [ ] = remark or other dose. The list is not random: actives were taken first. Their share in the collection is about 7.5%. The call rests on the fitted dose curve; in most records, active means well fitted curve in the direction sought with a large enough effect; inconclusive means small, poorly fitted or top-dose-only effect, or another doubt; inactive means no such curve, though single readings can be large; an effect the other way counts as inactive or inconclusive. Potency means the concentration at half of the fitted maximal effect.

SMILES	Rab9 prom act	SMN2 splice up	FLuc counter	ELG1 genotoxic	NPC1 prom act	KinaseGlo FLuc
CCC(=O)N1CCc2cc(Br)cc(S(=O)(=O)CCC(=O)NCCc3cccc(C)c3)c21	nt	nt	-9.2%	nt	nt	nt
COc1cc(NC(=O)C2CC2)c(OC)cc1NC(=O)c1ccco1	-0.9%	nt	1.1%	-0.7%	-3.7%	nt
CC(C)(C)n1ncc2c(=O)n(CC(=O)NC3CCCCC3)cnc21	?	24.8%	?	?	?	8.7%
O=C(CN1C(=O)S/C(=C\C=C\c2ccccc2)C1=O)N1CCCCC1	9.0%	nt	?	7.6%	-5.0%	nt
O=C(N/N=C/c1cccc([N+](=O)[O-])c1)c1c[nH]c2ccccc12	?	nt	16.9µM*	11.5%	2.24µM*	nt
O=C(NCC(c1cccnc1)N1CCc2ccccc2C1)C(=O)Nc1ccc(Cl)cc1 (stereo not given)	nt	nt	-15.6%	nt	nt	nt
CCOc1ccc(/C=N/Nc2ccccn2)cc1	0.501µM*	1.58µM*	1.2µM*	2.31µM*	1.26µM*	10µM*
CCOC(=O)CCCNC(=O)CSc1nnc(-c2ccccc2)c(-c2ccccc2)n1	-0.6%	nt	0.9%	-2.2%	-3.6%	nt
Cc1ccc(NC(=O)/C(Cl)=C/c2ccccc2)cc1C	2.51µM*	?	0.757µM*	?	1.78µM*	-2.9%
Cc1csc2c(N3CCCCC3)ncnc12	19.4%	nt	13.5µM*	10.4%	?	nt
C=CCn1c(C)cc(C(=O)COc2ncnc3sccc23)c1C	0.794µM*	5.62µM*	2.39µM*	2.59µM*	0.891µM*	-2.0%
CCCCCCc1cc2cc(-c3nnc(-c4cccc(Cl)c4)o3)c(=O)oc2cc1O	nt	-6.8%	-14.5%	nt	nt	nt
COc1ccccc1C(=O)Nc1ccc(NC(=O)c2ccco2)cn1	?	nt	6.01µM*	?	?	nt
Cc1cccc2c(N=NC(=O)c3ccc(NS(=O)(=O)c4cccs4)cc3)c(O)[nH]c12	?	nt	0.426µM*	13.6%	?	nt
CC(C)CCNC(=O)/C=C/c1ccc(Br)cc1	4.7%	-5.5%	13.5µM*	4.2%	0.3%	-0.7%
O=C(Nc1ccc(OC(F)(F)F)cc1)Nc1cccnc1	?	nt	7.57µM*	6.3%	?	nt
O=S(=O)(c1ccc(Cl)cc1)c1nc(-c2cccs2)oc1SCc1ccc(F)cc1	nt	-18.1%	3.7%	nt	nt	nt
O=C(CNC(=O)c1ccc(-c2ccccc2)cc1)OCc1ccc(Br)cc1	28.2%	3.55µM*	21.3µM*	11.4%	16.2%	7.6%
Cc1cc(-n2c(C)cc(C(=O)CSc3nnnn3-c3ccccc3)c2C)no1	0.0%	-34.3%	-9.6%	-20.0%	-1.4%	-0.6%
CC(=O)Nc1ccc(NC(=O)c2cc(-c3cc(C)cc(C)c3O)n[nH]2)cc1	2.8%	nt	3.38µM*	-7.1%	8.3%	nt
O=C(CCC(=O)Nc1ccccc1)N/N=C/c1ccncc1	7.7%	-10.9%	12µM*	-2.4%	7.6%	0.0%
CCc1nnc(SCC(=O)Nc2ccccc2)n1CC1CCCO1 (stereo not given)	-4.8%	nt	0.0%	-1.2%	-4.0%	nt
COc1ccc(C(=O)CN2C(=O)c3ccccc3S2(=O)=O)cc1	?	nt	13.5µM*	-9.1%	-31.6%	nt
CCN(CC)CCN1C(=O)C(=O)/C(=C(/O)c2ccc(OC)cc2)C1c1ccco1 (stereo not given)	6.3%	nt	?	3.2%	15.2%	nt
O=C(Nc1ccc2c(c1)OCO2)c1cncc(Br)c1	?	21.1%	26.9µM*	5.9%	?	-8.1%
SMILES	Rab9 prom act	SMN2 splice up	FLuc counter	ELG1 genotoxic	NPC1 prom act	KinaseGlo FLuc
O=S(=O)(c1ccc(Cl)c(NC(=S)N/N=C/c2ccc(O)cc2)c1)N1CCOCC1	1.0%	-62.8%	16.9µM*	-6.0%	-6.7%	-1.4%
CC1=NN(C(N)=S)C(=O)C1N=Nc1cccc2ccccc12 (stereo not given)	?	?	16.9µM*	?	?	-3.4%
Cc1[nH]n(-c2ccccc2)c(=O)c1N=Nc1ccc(C(=O)O)cc1	28.3%	nt	7.57µM*	12.4%	23.5%	nt
Cc1cccc(NC(=O)CSc2nnc(CNC(=O)c3cccs3)o2)c1C	5.1%	-40.1%	-2.7%	0.0%	-3.6%	9.6%
COc1cc(/C=C2/NC(=O)N(c3cccc(Cl)c3)C2=O)ccc1O	-3.5%	nt	6.7%	8.4%	-12.7%	-4.9%
c1ccc2nc(-c3nc4ccccc4o3)ccc2c1	3.16µM*	nt	0.239µM*	?	?	1µM*
Clc1ccccc1OCc1nc(-c2ccc(Br)o2)no1	?	?	15.1µM*	23.1µM*	29.8%	-3.8%
COc1ccc2c(c1)CC(NC(=O)Nc1cc(Cl)ccc1OC)CO2 (stereo not given)	nt	nt	2.9%	nt	nt	nt
O=C(NCc1ccccc1F)C1CCN(c2nnc(-n3cccc3)s2)CC1	nt	nt	-11.1%	nt	nt	nt
O=c1cc(CCl)nc2sc3ccccc3n12	-1.9%	-2.6%	-0.1%	-0.3%	-7.8%	-7.9%
CCN(CC)C(=O)CSc1ncnc2c(-c3cccs3)nsc12	3.16µM*	13.1%	-12.2%[2.3 µM]	10.7%	?	2.1%
CC(C)(C)c1nnc(NC(=O)COc2ccc3c(c2)OCO3)s1	?	nt	12µM*	?	3.55µM*	nt
Cn1c(=O)c2cn(-c3ccc4c(c3)OCCO4)cc2n(C)c1=O	?	?	?	11.2µM*	?	-4.1%
Cc1csc2c(N3CCC(C(=O)O)CC3)ncnc12	17.8%	nt	16.9µM*	8.3%	1.9%	nt
Cc1cc(C(=O)COC(=O)c2cccc(S(=O)(=O)N(C)C)c2)c(C)n1CC1CCCO1 (stereo not given)	3.55µM*	nt	0.953µM*	10.1%	?	nt
CCN(CC)c1ccc2nc3ccccc3[n+](CC)c2c1	-47.9%	nt	15.1µM*	-34.7%	-44.8%	nt
Brc1c(-c2ccccc2)nc2n1Cc1ccccc1-2	3.98µM*	nt	0.849µM*	18.3µM*	?	nt
COc1ccc2oc(-c3ccc(C)c(NC(=O)COc4cc(C)cc(C)c4)c3)nc2c1	nt	0.9%	-1.4%	nt	nt	nt
COC(=O)C1=NN(C(=O)c2cccc(Br)c2)C(O)(c2ccc(Cl)cc2)C1 (stereo not given)	-4.0%	nt	10.7µM*	3.9%	-0.6%	nt
O=C(CSc1nnc(-c2ccc(O)cc2)o1)Nc1cccc(O)c1	-0.8%	nt	?	?	12.8%	nt
COc1ccc(C(C#N)=C2C=CC(=NO)C=C2)cc1	0.1%	nt	16.9µM*	-3.6%	-1.3%	nt
Nc1c(C(=O)c2ccccc2)sc2nsc(SCCN3CCCC3)c12	23.5%	nt	23.9µM*	7.8%	-3.9%	nt
O=C(Cc1ccccc1F)OCC(=O)N1CCc2ccccc21	0.0%	3.7%	6.75µM*	7.8%	1.0%	-1.9%
CCOC(=O)c1ccc2c(c1)N(Cc1ccc(F)cc1Cl)C(=O)c1ccccc1S2	nt	nt	4.7%	nt	nt	nt
CN(C)c1ccc(-c2nc3ccccn3c2Nc2ccc3c(c2)OCCO3)cc1	nt	?	2.39µM*	nt	nt	nt
NS(=O)(=O)c1ccc(NC(=O)/C=C/c2cccs2)cc1	0.9%	nt	-0.4%	10.2%	12.6%	nt
Cc1ccc(/C=C/S(=O)(=O)NCCC(=O)NCc2ccc(F)cc2)cc1	-3.2%	nt	-2.3%	-1.0%	-6.0%	nt
